Records with an inconclusive call do not appear. The source made the active and inactive calls. Unless noted, the call rests on the fitted dose curve; in most records, active means well fitted curve in the direction sought with a large enough effect in the repeat runs; inconclusive means weak or mixed curves; inactive means no such curve, though single readings can be large; an effect the other way counts as inactive or inconclusive.
What was measured:
[1] = qHTS RealTime-Glo MT Cell Viability Assay in HEK293 cells - 0 hour (AID 1224880); further: top concentration of the series differs between compounds; nearly all actives have a fitted effect of over 45% in size
Outline: (§1)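 Viable HEK293 cells reduce a cell-permeant prosubstrate; the product diffuses out and is consumed by NanoLuc in the medium to give light. Compounds went in after a 5 h incubation and plates were read over the treatment course.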

[2] = A CellTox Green Cytotoxicity Assay to monitor cytotoxicity in HEK293 cells - 32 hour (AID 1224881); further: nearly all actives have a fitted effect of over 40% in size; further: potency means the concentration at half of the fitted maximal effect
Outline: (§2)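 Fluorescence intensity, read at 0, 8, 16, 24, 32 and 40 h of compound treatment, reflected dye binding to DNA of dead HEK293 cells; compounds (23 nL, DMSO) were added 5 h after plating cells with reagent.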

[3] = A CellTox Green Cytotoxicity Assay to monitor cytotoxicity in HepG2 cells - 0 hour (AID 1224882); further: nearly all actives have a fitted effect of over 35% in size; further: potency means the concentration at half of the fitted maximal effect
Outline: (§3)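 Using 1536-well format, dye-containing HepG2 suspension was seeded, allowed 5 h at 37 C/5% CO2, dosed by pintool with compounds, positive and negative controls, and imaged for fluorescence across 40 h.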

[4] = A CellTox Green Cytotoxicity Assay to monitor cytotoxicity in HepG2 cells - 32 hour (AID 1224883); further: nearly all actives have a fitted effect of over 50% in size; further: potency means the concentration at half of the fitted maximal effect
Outline: as §3

[5] = A CellTox Green Cytotoxicity Assay to monitor cytotoxicity in HEK293 cells - 8 hour (AID 1224884); further: nearly all actives have a fitted effect of over 35% in size; further: potency means the concentration at half of the fitted maximal effect
Outline: as §2

[6] = qHTS RealTime-Glo MT Cell Viability Assay in HEK293 cells - 24 hour (AID 1224886); further: nearly all actives have a fitted effect of over 50% in size; further: potency means the concentration at half of the fitted maximal effect; on activity change, negative = cytotoxicity: top concentration of the series differs between compounds
Outline: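 Cells + reagent dispensed (600 cells/well, HEK293) → 5 h at 37 C/5% CO2 → 23 nL compound in DMSO pinned → 40 h at 37 C → luminescence read at 0, 8, 16, 24, 32, 40 h.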

[7] = qHTS RealTime-Glo MT Cell Viability Assay in HEK293 cells - 8 hour (AID 1224887); further: nearly all actives have a fitted effect of over 50% in size; further: potency means the concentration at half of the fitted maximal effect; on activity change, negative = cytotoxicity: top concentration of the series differs between compounds
Outline: as §1

[8] = A CellTox Green Cytotoxicity Assay to monitor cytotoxicity in HEK293 cells - 16 hour (AID 1224888); further: nearly all actives have a fitted effect of over 35% in size; further: potency means the concentration at half of the fitted maximal effect
Outline: as §2

[9] = qHTS RealTime-Glo MT Cell Viability Assay in HepG2 cells - 0 hour (AID 1224889); further: nearly all actives have a fitted effect of over 50% in size
Outline: (§4)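 Real-time, nonlytic viability: 600 HepG2 cells/well mixed with NanoLuc enzyme plus prosubstrate; 5 h settle, compound (DMSO) added by pintool; luminescence monitored over 40 h at 37 C.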

[10] = A CellTox Green Cytotoxicity Assay to monitor cytotoxicity in HepG2 cells - 8 hour (AID 1224890); further: nearly all actives have a fitted effect of over 45% in size; further: potency means the concentration at half of the fitted maximal effect
Outline: as §3

[11] = qHTS assay to identify small molecule antagonists of the estrogen receptor alpha (ER-alpha) signaling pathway using the BG1 cell line in the presence of 0.1 nM 17-beta-estradiol - cell viability counter screen (AID 1259241); further: nearly all actives have a fitted effect of over 40% in size
Outline: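 In this screen, hormone-deprived VM7Luc4E2 cells were seeded at 4,000 per well, dosed with compound and 0.1 nM estradiol final, and incubated 22 hr at 37C and 5% CO2; fluorogenic live-cell protease signal reported viability.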

[12] = qHTS assay to identify small molecule phospholipidosis (PLD) inducers (AID 1259344; active means well fitted curve in the direction sought with a large enough effect; an effect the other way counts as inactive or inconclusive; further: potency means the concentration at half of the fitted maximal effect)
Outline: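 HepG2 cells on collagen I, attached 4 h at 37 C, were co-treated with compound and LipidTOX Red dye for 24 h at 37 C, then fixed with paraformaldehyde plus Hoechst 33342 and imaged by high-content microscopy for phospholipid accumulation.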

[13] = qHTS assay to identify small molecule HDAC inhibitors (AID 1259364);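 further: wild-type HCT-116 cells with endogenous class I/II HDAC activity; top concentration of the series differs between compounds; nearly all actives have a fitted effect of over 45% in size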
Outline: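 Read-out: luminescence of HDAC-Glo I/II reagent, 30 min RT, reflecting class I/II deacetylase activity in whole HCT-116 cells pre-exposed 2 h to DMSO-dissolved compounds.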

[14] = qHTS assay to identify small molecule HDAC inhibitors - cell viability counter screen (AID 1259365)
Outline: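 Measured quantity is CellTiter-Glo luminescence from wild-type HCT-116 cells after compound incubation of 2hr at 37C, 5% CO2; reagent developed 30min at room temperature.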

[15] = qHTS assay to identify small molecule antagonists of the androgen receptor (AR) signaling pathway using the MDA cell line in the presence of 0.5 nM R1881 - cell viability counter screen (AID 1259242); further: nearly all actives have a fitted effect of over 45% in size
Outline: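 Viability of MDA-kb2 cells was multiplexed with the luciferase AR readout; after 16 hr with compounds and R1881 at 0.5 nM final, CellTiter-Fluor fluorescence was recorded.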

[16] = biological target: Estrogen receptor (Homo sapiens) (UniProt P03372); assay: qHTS assay to identify small molecule antagonists of the estrogen receptor alpha (ER-alpha) signaling pathway using the BG1 cell line in the presence of 0.1 nM 17-beta-estradiol (AID 1259244); further: nearly all actives have a fitted effect of over 50% in size
Outline: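 Estradiol at 0.1 nM (final) stimulates the endogenous ER-alpha of VM7Luc4E2 cells carrying an ERE-driven luciferase; compounds are co-incubated 22 h at 37C and luciferase output quantified by luminescence.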

[17] = qHTS assay to identify small molecule agonists of the sonic hedgehog signaling (Shh) pathway - cell viability counter screen (AID 1259366); further: nearly all actives have a fitted effect of over 50% in size
Outline: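 In quantitative high-throughput format, 3T3 Gli1-Luc cells were exposed to compounds for 24hr and multiplexed for viability using CellTiter-Fluor, incubated 1hr at 37C before the fluorescence read.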

[18] = qHTS assay to identify small molecule antagonists of the sonic hedgehog signaling (Shh) pathway - cell viability counter screen (AID 1259367); further: nearly all actives have a fitted effect of over 55% in size
Outline: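 NIH/3T3-derived Gli1-Luc reporter cells (2,000 per well) rested 4 hr at 37 C, then received DMSO compounds plus conditioned medium. After 23 hr of treatment, CellTiter-Fluor was added for 1 hr at 37C and fluorescence read.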

[19] = qHTS RealTime-Glo MT Cell Viability Assay in HepG2 cells - 16 hour (AID 1224885); further: nearly all actives have a fitted effect of over 50% in size
Outline: as §4
On the % scale 0 is the no-effect control and ±100 the full control effect.

Estrogen receptor (Homo sapiens), sequence (P03372 whole entry, looked up): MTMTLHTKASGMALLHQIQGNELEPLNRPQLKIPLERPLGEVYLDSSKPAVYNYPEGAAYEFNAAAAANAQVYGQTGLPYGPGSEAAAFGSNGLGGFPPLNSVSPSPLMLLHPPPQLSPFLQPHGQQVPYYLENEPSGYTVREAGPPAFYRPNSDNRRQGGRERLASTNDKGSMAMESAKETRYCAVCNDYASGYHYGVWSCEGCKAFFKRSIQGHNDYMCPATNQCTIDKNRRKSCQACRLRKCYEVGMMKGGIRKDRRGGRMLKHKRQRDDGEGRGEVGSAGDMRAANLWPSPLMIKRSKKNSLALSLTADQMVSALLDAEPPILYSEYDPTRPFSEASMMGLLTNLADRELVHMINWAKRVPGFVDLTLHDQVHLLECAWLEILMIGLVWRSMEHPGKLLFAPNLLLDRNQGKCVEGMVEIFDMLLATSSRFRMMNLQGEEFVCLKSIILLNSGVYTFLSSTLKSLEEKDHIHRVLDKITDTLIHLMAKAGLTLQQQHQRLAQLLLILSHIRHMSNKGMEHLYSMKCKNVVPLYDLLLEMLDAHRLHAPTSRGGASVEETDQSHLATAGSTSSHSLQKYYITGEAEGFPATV

c1cc(CN2CCCCC2)cc(OCCCNc2nc3ccccc3s2)c1
active: Potency [4] 23.9 µM | Potency [6] 9.52 µM | Potency [7] 9.52 µM
inactive: outcome [1] | Potency [2] | Potency [3] | Potency [5] | Potency [8] | Potency [9] | Potency [10] | outcome [11] | Potency [12] | Potency [13] | outcome [14]

CC1=CC(C)C(C=O)C(C)C1 (centres undefined)
inactive: outcome [1] | Potency [2] | Potency [3] | Potency [4] | Potency [5] | Potency [6] | Potency [8] | Potency [9] | Potency [10] | outcome [11] | outcome [15] | outcome [16] | Potency [13] | Potency [17] | outcome [18]

C=C(C)C(=O)OCCC(C)OC(=O)C(=C)C (centres undefined)
inactive: outcome [1] | Potency [2] | Potency [3] | Potency [4] | Potency [5] | outcome [19] | Potency [6] | Potency [8] | Potency [9] | Potency [10] | outcome [11] | outcome [15] | outcome [16] | outcome [14] | Potency [17] | outcome [18]

C=C[Si](OC)(OC)OC
inactive: outcome [1] | Potency [2] | Potency [3] | Potency [4] | Potency [5] | Potency [6] | Potency [8] | Potency [9] | Potency [10] | outcome [11] | outcome [15] | outcome [16] | Potency [13] | outcome [14] | outcome [18]

CC(C)COC(=O)c1ccccc1O
inactive: outcome [1] | Potency [2] | Potency [3] | Potency [4] | Potency [5] | Potency [6] | Potency [7] | Potency [8] | Potency [10] | outcome [11] | outcome [15] | outcome [16] | Potency [13] | outcome [14] | Potency [17] | outcome [18]

CN(C)CCOC(c1ccc(Cl)cc1)c1ccccn1 (centres undefined)
inactive: outcome [1] | Potency [2] | Potency [3] | Potency [4] | Potency [5] | Potency [6] | Potency [8] | Potency [9] | Potency [10] | outcome [11] | outcome [15] | outcome [16] | Potency [12] | Potency [13] | Potency [17] | outcome [18]

CCCCOCC(C)OCC(C)O (centres undefined)
inactive: outcome [1] | Potency [2] | Potency [3] | Potency [4] | Potency [5] | Potency [6] | Potency [8] | Potency [9] | Potency [10] | outcome [11] | outcome [15] | outcome [16] | Potency [13] | outcome [14] | Potency [17] | outcome [18]

C[C@H]1O[C@@H](n2cc(F)c(=O)[nH]c2=O)[C@H](O)[C@@H]1O
inactive: outcome [1] | Potency [2] | Potency [3] | Potency [4] | Potency [5] | Potency [6] | Potency [8] | Potency [9] | Potency [10] | outcome [11] | outcome [15] | Potency [12] | Potency [13] | outcome [14] | outcome [18]

N#CC1(O)CCCCC1
inactive: outcome [1] | Potency [2] | Potency [3] | Potency [4] | Potency [5] | Potency [6] | Potency [7] | Potency [8] | Potency [9] | Potency [10] | outcome [11] | outcome [15] | outcome [14]

Cc1c(C)n(CCN(C)C)c2ccc(C(=O)OCCN(C)C)cc12
active: Potency [12] 11.2 µM
inactive: outcome [1] | Potency [2] | Potency [3] | Potency [4] | Potency [5] | outcome [19] | Potency [7] | Potency [8] | Potency [9] | Potency [10] | outcome [15] | outcome [16] | Potency [13] | outcome [14] | Potency [17] | outcome [18]

CCOC(=O)Cn1c(=O)sc2cccc(Cl)c21
inactive: outcome [1] | Potency [2] | Potency [3] | Potency [4] | Potency [5] | Potency [6] | Potency [7] | Potency [8] | Potency [9] | Potency [10] | outcome [11] | outcome [15] | outcome [16] | outcome [14] | Potency [17] | outcome [18]

Nc1ccn(C2CO[C@H](CO)O2)c(=O)n1 (some centres undefined)
active: Potency [2] 19 µM | Potency [3] 26.8 µM | Potency [4] 5.35 µM | Potency [5] 16.9 µM | Potency [8] 19 µM | Potency [10] 19 µM
inactive: outcome [1] | Potency [6] | Potency [7] | Potency [9] | outcome [11] | outcome [15] | outcome [16] | PLD induction [12] 4.48% [at 7.66 µM] | outcome [14] | Potency [17] | outcome [18]

CCn1cc(C(=O)O)c(=O)c2cc(F)c(N3CCN(C)CC3)cc21
inactive: activity change, negative = cytotoxicity [1] 5.85% [at 15.8 µM] | cytotoxicity increase [2] -8.3% [at 15.8 µM] | cytotoxicity [3] -1.13% [at 15.8 µM] | cytotoxicity increase [4] -17.6% [at 15.8 µM] | cytotoxicity increase [5] -3.43% [at 15.8 µM] | activity change, negative = cytotoxicity [6] 2.21% [at 15.8 µM] | activity change, negative = cytotoxicity [7] 7.74% [at 15.8 µM] | activity change [8] -0.608% [at 15.8 µM, stronger effect = higher value] | activity change, negative = cytotoxicity [9] 5.05% [at 15.8 µM] | cytotoxicity increase [10] -10.7% [at 15.8 µM] | activity change, negative = cytotoxicity [11] 1.73% [at 19 µM] | viability change, negative = cytotoxic [15] 1.22% [at 19 µM] | activity change, negative = inhibition [16] 6.79% [at 19 µM] | Potency [12] | activity change, negative = inhibition [13] -0.624% [at 19 µM] | viability change, negative = cytotoxic [17] 6.14% [at 19 µM] | viability change, negative = cytotoxic [18] 3.37% [at 19 µM]

CCCCc1ccc(N)cc1
inactive: outcome [1] | Potency [2] | Potency [3] | Potency [4] | Potency [5] | outcome [19] | Potency [8] | Potency [9] | Potency [10] | outcome [11] | outcome [15] | outcome [16] | Potency [13] | Potency [17] | outcome [18]

O=C(O)C1CCC1
inactive: outcome [1] | Potency [2] | Potency [3] | Potency [5] | outcome [19] | Potency [6] | Potency [7] | Potency [8] | Potency [9] | Potency [10] | outcome [11] | outcome [15] | outcome [16] | outcome [14] | Potency [17] | outcome [18]

NC(CS)C(=O)O (centres undefined)
inactive: outcome [1] | Potency [2] | Potency [3] | Potency [5] | outcome [19] | Potency [6] | Potency [7] | Potency [8] | Potency [9] | Potency [10] | outcome [11] | outcome [15] | Potency [12] | Potency [13] | outcome [18]
